The values that follow come from PubChem BioAssay (EPA / NIEHS).

A short description of experiment [1]: ATG_TAL_CIS: Attagene CIS-FACTORIAL HepG2 Assay for human TAL Basal Promoter (AID 2282966; active = hit-call score of the fitted dose curve at least 0.9, where 1 is the maximum; inactive = score below 0.9;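 note: background control endpoint measuring basal TAL promoter reporter mRNA not a specific factor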). The settings on record: HepG2 Attagene cis-factorial TAL promoter reporter; actives raise or lower the signal. In short, it runs like this:
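HepG2, transient MRTU transfection, 24 h compound exposure; RNA → oligo(dT) RT → PCR → 6-FAM primer extension → HpaI digest → CE fluorescence. Bidirectional curve fit vs DMSO. Background-control readout.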

A short description of experiment [2]: ATG_TGFb_CIS: Attagene CIS-FACTORIAL HepG2 Assay for human Transforming Growth Factor (TGF) (AID 2282967; active = hit-call score of the fitted dose curve at least 0.9, where 1 is the maximum; inactive = score below 0.9). The settings on record: HepG2 Attagene CIS TGFb reporter, mRNA transcription; actives raise or lower the signal. In outline:
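Endogenous TGFB1-linked transcription factor activity read as reporter mRNA via RT-PCR and capillary electrophoresis, 24 h after dosing transiently transfected HepG2 cells. Gain or loss of signal fitted relative to DMSO.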

A short description of experiment [3]: ATG_VDRE_CIS: Attagene CIS-FACTORIAL HepG2 Assay for human Vitamin D Receptor Element (VDRE) (AID 2282968; active = hit-call score of the fitted dose curve at least 0.9, where 1 is the maximum; inactive = score below 0.9). The settings on record: HepG2 VDRE cis-reporter transcription, actives raise or lower the signal. In outline: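 Readout is VDRE-driven reporter mRNA reflecting endogenous factor activity in human HepG2 cells, sampled 24 h post-dose. Quantification used labelled RT-PCR products separated by capillary electrophoresis; bidirectional analysis relative to DMSO.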

Experiment [4] has as its target Nuclear receptor subfamily 1 group I member 3 (Homo sapiens) (UniProt Q14994). The experiment in a line: ATG_CAR_TRANS: Attagene TRANS-FACTORIAL HepG2 Assay for human Constitutive Androstane Receptor (CAR) (AID 2282969).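 Note: activators raise reporter mRNA above DMSO so AC50 marks induction.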 The following applies: HepG2 Attagene TRANS-FACTORIAL CAR reporter. In outline: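 Signal is reporter mRNA induction relative to DMSO, measured 24 h after dosing by RT-PCR with fluorescent primer extension and capillary electrophoresis. Human HepG2 liver cells carried transiently transfected chimeric NR-Gal4/GAL4-UAS reporter constructs.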

The target in experiment [5] is X-box-binding protein 1 (Homo sapiens) (UniProt P17861). The experiment in a line: ATG_Xbp1_CIS: Attagene CIS-FACTORIAL HepG2 Assay for human X-box Binding Protein 1 (XBP1) (AID 2282972; active = hit-call score of the fitted dose curve at least 0.9, where 1 is the maximum; inactive = score below 0.9). The settings on record: HepG2 XBP1 cis-element reporter, Attagene multiplex; actives raise or lower the signal. In short, it runs like this:
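Reporter transcripts were quantified by RT-PCR with fluorescent primer extension and capillary electrophoresis after 24 h chemical exposure. Cells: transiently transfected HepG2 carrying cis-regulated reporter constructs; data fitted bidirectionally relative to DMSO.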

Experiment [6] can be described thus: ATG_M_19_TRANS: Attagene TRANS-FACTORIAL HepG2 Assay for M19 Transcription Factor (Internal Marker) (AID 2282974). The settings on record: HepG2 Attagene TRANS-FACTORIAL M19 internal marker reporter. In short, it runs like this: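 HepG2 transiently transfected with GAL4-UAS multiplex reporter constructs, exposed 24 h; reporter RNA quantified by RT-PCR, 6-FAM labeling, HpaI digestion and capillary electrophoresis; internal background marker fitted upward versus DMSO.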

The nature of experiment [7]: ATG_GAL4_TRANS: Attagene TRANS-FACTORIAL HepG2 Assay for GAL4 (Internal Marker) (AID 2282976). The following applies: HepG2 Attagene TRANS GAL4 internal marker reporter. In short, it runs like this:
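RT-PCR/capillary electrophoresis readout of reporter mRNA. HepG2, transient MRTU transfection (GAL4-UAS reporters), 24 h compound exposure. Background-control endpoint, positive direction vs DMSO baseline.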

For experiment [8], the target named is Estrogen-related receptor gamma (Homo sapiens) (UniProt P62508). The experiment in a line: ATG_ERRg_TRANS: Attagene TRANS-FACTORIAL HepG2 Assay for human Estrogen-Related Receptor gamma (ERRg) (AID 2282977).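 Note: hits increase reporter signal over DMSO so potencies reflect activators.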 The following applies: HepG2 Attagene TRANS reporter, ERRg transactivation. In short, it runs like this: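 Exogenous NR-Gal4 chimera activity measured as reporter transcript induction after 24 h in transiently transfected HepG2 cells. RNA reverse-transcribed, PCR-amplified, 6-FAM-labelled and resolved by capillary electrophoresis; increase over DMSO baseline.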

Experiment [9] has as its target Glucocorticoid receptor (Homo sapiens) (UniProt P04150). The experiment in a line: ATG_GR_TRANS: Attagene TRANS-FACTORIAL HepG2 Assay for human Glucocorticoid Receptor (GR) (AID 2282978).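 Note: activators score as hits since higher reporter transcript over DMSO is fitted.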 The settings on record: HepG2 Attagene TRANS GR reporter, mRNA transcription. In short, it runs like this: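 HepG2 cells transiently transfected with GAL4-UAS reporter units and exogenous GR-Gal4 chimera, dosed 24 h. Reporter mRNA by RT-PCR, FAM labeling, HpaI digest and capillary electrophoresis; gain-of-signal fit versus DMSO.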

In experiment [10] the target is Bile acid receptor (Homo sapiens) (UniProt Q96RI1). The experiment in a line: ATG_FXR_TRANS: Attagene TRANS-FACTORIAL HepG2 Assay for Farnesoid X Receptor (FXR) (AID 2282979).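 Note: hits raise reporter mRNA above DMSO so AC50 marks FXR activation.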 The settings on record: HepG2 Attagene TRANS FXR-GAL4 reporter transcription. In short, it runs like this:
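Read-out: fluorescent reporter transcripts quantified by capillary electrophoresis after RT-PCR of total RNA. Source cells were HepG2 transiently carrying chimeric NR-GAL4 plus GAL4-UAS reporter units, dosed 24 h. Activity fitted upward relative to DMSO baseline.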

Experiment [11] has as its target Oxysterols receptor LXR-alpha (Homo sapiens) (UniProt Q13133). The experiment in a line: ATG_LXRa_TRANS: Attagene TRANS-FACTORIAL HepG2 Assay for human Liver X Receptor alpha (LXRa) (AID 2282980). The following applies: HepG2 Attagene TRANS reporter, LXRa transactivation. In short, it runs like this: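 Read-out: reporter transcript levels by RT-PCR plus capillary electrophoresis, fluorescence intensity. Transiently transfected HepG2, exogenous NR-GAL4 chimera, GAL4-UAS reporters; 24 h compound exposure. Activity = increase over DMSO negative control.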

The target in experiment [12] is Oxysterols receptor LXR-beta (Homo sapiens) (UniProt P55055). The experiment in a line: ATG_LXRb_TRANS: Attagene TRANS-FACTORIAL HepG2 Assay for human Liver X Receptor beta (LXRb) (AID 2282981). The following applies: HepG2 Attagene TRANS GAL4-LXRb reporter, mRNA. In outline: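 After 24 h chemical treatment of transfected HepG2 cells carrying exogenous NR-Gal4 chimeras, reporter mRNA was quantified by fluorescent RT-PCR and capillary electrophoresis; activity taken as increase over DMSO controls.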

Experiment [13] deals with Hepatocyte nuclear factor 4-alpha (Homo sapiens) (UniProt P41235). The experiment in a line: ATG_HNF4a_TRANS: Attagene TRANS-FACTORIAL HepG2 Assay for human Hepatocyte Nuclear Factor 4 alpha (HNF4a) (AID 2282982). The settings on record: HepG2 HNF4a transactivation reporter, mRNA readout. In outline: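 Activity of an exogenous HNF4a–Gal4 fusion scored as induced GAL4-UAS reporter transcripts after 24 h chemical exposure of transfected human HepG2 cells. Read-out via RT-PCR with 6-FAM labelling and capillary electrophoresis; rise over DMSO baseline.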

In experiment [14] the target is Nuclear receptor subfamily 4 group A member 2 (Homo sapiens) (UniProt P43354). The experiment in a line: ATG_NURR1_TRANS: Attagene TRANS-FACTORIAL HepG2 Assay for human Nuclear Receptor Related Protein 1 (NURR1) (AID 2282985). The settings on record: HepG2 Attagene TRANS reporter, mRNA readout. In outline:
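Reporter transcript induction, measured by RT-PCR with fluorescent labelling, HpaI digestion and capillary electrophoresis, after 24 hr dosing of human HepG2 cells transiently expressing an exogenous NR-Gal4 fusion with GAL4-UAS-driven reporters; DMSO as baseline.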

For experiment [15], the target named is Transcriptional activator Myb (Homo sapiens) (UniProt P10242). The experiment in a line: ATG_Myb_CIS: Attagene CIS-FACTORIAL HepG2 Assay for human Myeloblastosis (Myb) Proto-Oncogene Transcription Factor (AID 2282986; active = hit-call score of the fitted dose curve at least 0.9, where 1 is the maximum; inactive = score below 0.9). The settings on record: HepG2 Attagene CIS-FACTORIAL Myb reporter transcription; actives raise or lower the signal. In short, it runs like this:
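Transiently transfected HepG2 cells carrying a multiplexed cis-promoter reporter set report endogenous Myb activity after 24 h compound exposure. Reporter mRNA is read by RT-PCR with capillary electrophoresis of fluorescent products, fitted bidirectionally against DMSO.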

For experiment [16], the target named is Nuclear respiratory factor 1 (Homo sapiens) (UniProt Q16656). The experiment in a line: ATG_NRF1_CIS: Attagene CIS-FACTORIAL HepG2 Assay for human Nuclear Respiratory Factor 1 (NRF1) Orphan Gene (AID 2282987; active = hit-call score of the fitted dose curve at least 0.9, where 1 is the maximum; inactive = score below 0.9). The settings on record: HepG2 NRF1 cis-element reporter, Attagene multiplex; actives raise or lower the signal. In short, it runs like this:
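HepG2 cells transiently transfected with multiple cis-regulated reporter units, exposed 24 h. Reporter mRNAs measured by RT-PCR, fluorescent labelling, HpaI digestion and capillary electrophoresis; bidirectional fitting against DMSO.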

Experiment [17] can be described thus: ATG_NFI_CIS: Attagene CIS-FACTORIAL HepG2 Assay for human Nuclear Factor I (NFI) (AID 2282989; active = hit-call score of the fitted dose curve at least 0.9, where 1 is the maximum; inactive = score below 0.9). The following applies: HepG2 cis-regulatory reporter, NFI response element transcription; actives raise or lower the signal. In outline: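 Reporter transcripts were measured by RT-PCR with fluorescent primer extension and capillary electrophoresis 24 h post-treatment. HepG2 cells carried transiently transfected cis-regulated reporter constructs reporting endogenous factor activity; gain or loss fitted against DMSO baseline.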

Experiment [18] deals with Steroid hormone receptor ERR1 (Homo sapiens) (UniProt P11474). The experiment in a line: ATG_ERRa_TRANS: Attagene TRANS-FACTORIAL HepG2 Assay for human Estrogen-Related Receptor alpha (ERRa) (AID 2282971). The settings on record: HepG2 Attagene TRANS reporter, ERRa transactivation. In short, it runs like this:
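Transfected HepG2, 24 h dosing, ERRa-Gal4 chimera driving GAL4-UAS reporter. Readout: reporter mRNA via RT-PCR plus capillary electrophoresis (fluorescence). Positive direction vs DMSO control.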

A short description of experiment [19]: ATG_M_32_TRANS: Attagene TRANS-FACTORIAL HepG2 Assay for M32 Transcription Factor (Internal Marker) (AID 2282984).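 Note: transcript level of a background control reporter unit measured by RT-PCR and capillary electrophoresis.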 The settings on record: HepG2 Attagene TRANS M32 internal marker reporter. In outline:
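Internal background reporter in transfected HepG2: after 24 h chemical exposure, RNA reverse-transcribed, reporter cDNA amplified, fluorescently labelled and HpaI-cut, then sized by capillary electrophoresis. Gain of signal fitted against DMSO control.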

Experiment [20] is described as follows: ATG_M_06_TRANS: Attagene TRANS-FACTORIAL HepG2 Assay for M06 Transcription Factor (Internal Marker) (AID 2282983). The settings on record: HepG2 Attagene TRANS M06 internal marker reporter. In short, it runs like this:
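Read-out: fluorescent reporter cDNA fragments resolved by capillary electrophoresis after RT-PCR and HpaI cut. Source cells were HepG2 carrying transfected multi-reporter GAL4 constructs, dosed 24 h. Increase over DMSO control analysed.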

Structures are written as SMILES. Records with an inconclusive call do not appear. Calls of active or inactive are those of the source. Rule for the calls, unless noted: active = hit-call score of the fitted dose curve at least 0.9, where 1 is the maximum; inconclusive = response in the unintended direction; inactive = score below 0.9.

Sequence of X-box-binding protein 1 (Homo sapiens) (P17861 whole entry, looked up): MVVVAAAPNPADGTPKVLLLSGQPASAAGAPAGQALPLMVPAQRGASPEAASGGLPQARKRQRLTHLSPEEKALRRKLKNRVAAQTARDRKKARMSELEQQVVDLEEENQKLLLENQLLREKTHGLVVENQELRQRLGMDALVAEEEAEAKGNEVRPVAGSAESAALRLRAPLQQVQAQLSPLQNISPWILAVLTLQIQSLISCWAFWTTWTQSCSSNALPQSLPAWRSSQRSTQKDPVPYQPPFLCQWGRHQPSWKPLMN
Sequence of Hepatocyte nuclear factor 4-alpha (Homo sapiens) (P41235 whole entry, looked up, the tested form may be a part): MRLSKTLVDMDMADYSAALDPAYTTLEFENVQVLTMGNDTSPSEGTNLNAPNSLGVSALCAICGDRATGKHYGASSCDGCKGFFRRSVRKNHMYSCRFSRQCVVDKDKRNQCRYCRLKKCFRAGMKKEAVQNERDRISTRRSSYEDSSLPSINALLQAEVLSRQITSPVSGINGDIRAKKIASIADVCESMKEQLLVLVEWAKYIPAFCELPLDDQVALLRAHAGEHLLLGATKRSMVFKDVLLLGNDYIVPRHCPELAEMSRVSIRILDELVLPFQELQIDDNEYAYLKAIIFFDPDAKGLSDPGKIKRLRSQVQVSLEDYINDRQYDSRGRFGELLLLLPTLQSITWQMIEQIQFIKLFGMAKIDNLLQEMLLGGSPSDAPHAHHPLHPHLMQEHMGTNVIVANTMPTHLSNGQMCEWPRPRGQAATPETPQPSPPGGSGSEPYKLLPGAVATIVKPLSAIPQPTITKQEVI
Sequence of Nuclear receptor subfamily 4 group A member 2 (Homo sapiens) (P43354 whole entry, looked up, the tested form may be a part): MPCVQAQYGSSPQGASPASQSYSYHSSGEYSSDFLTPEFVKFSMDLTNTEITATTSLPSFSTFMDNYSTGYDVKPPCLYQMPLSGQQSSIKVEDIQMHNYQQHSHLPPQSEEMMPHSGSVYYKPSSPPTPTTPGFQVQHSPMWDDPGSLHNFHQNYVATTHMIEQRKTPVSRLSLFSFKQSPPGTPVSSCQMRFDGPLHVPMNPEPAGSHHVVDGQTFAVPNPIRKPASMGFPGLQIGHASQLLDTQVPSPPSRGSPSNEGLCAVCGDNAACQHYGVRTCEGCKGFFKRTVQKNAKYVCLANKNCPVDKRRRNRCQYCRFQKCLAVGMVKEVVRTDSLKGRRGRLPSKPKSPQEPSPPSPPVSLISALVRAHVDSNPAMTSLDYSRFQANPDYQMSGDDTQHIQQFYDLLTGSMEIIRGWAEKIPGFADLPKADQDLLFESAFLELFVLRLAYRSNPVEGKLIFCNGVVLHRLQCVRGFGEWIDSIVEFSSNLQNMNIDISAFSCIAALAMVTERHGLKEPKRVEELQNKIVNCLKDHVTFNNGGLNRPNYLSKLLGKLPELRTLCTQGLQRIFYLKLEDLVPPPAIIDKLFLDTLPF
Sequence of Nuclear receptor subfamily 1 group I member 3 (Homo sapiens) (Q14994 whole entry, looked up, the tested form may be a part): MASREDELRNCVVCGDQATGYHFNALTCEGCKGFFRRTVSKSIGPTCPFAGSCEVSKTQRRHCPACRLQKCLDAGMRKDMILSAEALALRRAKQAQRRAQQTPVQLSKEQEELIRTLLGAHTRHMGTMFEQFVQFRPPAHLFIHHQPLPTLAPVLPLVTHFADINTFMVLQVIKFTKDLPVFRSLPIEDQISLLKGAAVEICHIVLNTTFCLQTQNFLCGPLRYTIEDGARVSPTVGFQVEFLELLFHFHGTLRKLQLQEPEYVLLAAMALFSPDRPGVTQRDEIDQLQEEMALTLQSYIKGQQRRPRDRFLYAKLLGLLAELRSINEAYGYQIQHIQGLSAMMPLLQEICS
Sequence of Oxysterols receptor LXR-alpha (Homo sapiens) (Q13133 whole entry, looked up, the tested form may be a part): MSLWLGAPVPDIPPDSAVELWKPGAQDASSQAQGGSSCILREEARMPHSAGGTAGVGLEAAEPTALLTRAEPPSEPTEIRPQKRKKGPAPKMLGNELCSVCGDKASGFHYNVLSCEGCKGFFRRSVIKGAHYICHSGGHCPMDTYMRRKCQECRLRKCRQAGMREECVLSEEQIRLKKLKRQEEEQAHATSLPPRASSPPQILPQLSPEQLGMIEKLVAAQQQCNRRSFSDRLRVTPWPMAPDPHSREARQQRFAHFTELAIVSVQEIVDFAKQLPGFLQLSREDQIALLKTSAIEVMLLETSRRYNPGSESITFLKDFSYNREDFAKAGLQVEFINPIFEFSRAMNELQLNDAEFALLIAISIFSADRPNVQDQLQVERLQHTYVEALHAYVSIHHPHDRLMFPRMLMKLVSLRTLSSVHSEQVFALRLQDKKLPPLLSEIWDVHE
Sequence of Transcriptional activator Myb (Homo sapiens) (P10242 whole entry, looked up): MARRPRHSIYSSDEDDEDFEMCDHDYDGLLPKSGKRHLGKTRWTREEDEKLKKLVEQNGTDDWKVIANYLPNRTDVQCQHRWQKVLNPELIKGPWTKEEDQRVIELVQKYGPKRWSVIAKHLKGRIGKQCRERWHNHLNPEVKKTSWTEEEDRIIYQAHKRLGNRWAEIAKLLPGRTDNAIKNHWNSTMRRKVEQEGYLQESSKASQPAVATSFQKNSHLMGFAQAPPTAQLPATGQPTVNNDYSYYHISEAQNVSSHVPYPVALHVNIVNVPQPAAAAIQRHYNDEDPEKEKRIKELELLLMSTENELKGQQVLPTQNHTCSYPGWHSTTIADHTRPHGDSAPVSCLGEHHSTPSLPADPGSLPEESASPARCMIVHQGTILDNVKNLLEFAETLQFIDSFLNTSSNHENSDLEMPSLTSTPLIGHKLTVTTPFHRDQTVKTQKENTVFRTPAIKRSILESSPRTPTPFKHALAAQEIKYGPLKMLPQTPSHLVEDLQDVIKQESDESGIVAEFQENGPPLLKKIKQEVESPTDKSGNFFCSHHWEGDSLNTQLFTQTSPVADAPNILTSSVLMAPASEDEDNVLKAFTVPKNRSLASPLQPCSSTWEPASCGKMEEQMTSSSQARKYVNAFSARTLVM
Sequence of Estrogen-related receptor gamma (Homo sapiens) (P62508 whole entry, looked up, the tested form may be a part): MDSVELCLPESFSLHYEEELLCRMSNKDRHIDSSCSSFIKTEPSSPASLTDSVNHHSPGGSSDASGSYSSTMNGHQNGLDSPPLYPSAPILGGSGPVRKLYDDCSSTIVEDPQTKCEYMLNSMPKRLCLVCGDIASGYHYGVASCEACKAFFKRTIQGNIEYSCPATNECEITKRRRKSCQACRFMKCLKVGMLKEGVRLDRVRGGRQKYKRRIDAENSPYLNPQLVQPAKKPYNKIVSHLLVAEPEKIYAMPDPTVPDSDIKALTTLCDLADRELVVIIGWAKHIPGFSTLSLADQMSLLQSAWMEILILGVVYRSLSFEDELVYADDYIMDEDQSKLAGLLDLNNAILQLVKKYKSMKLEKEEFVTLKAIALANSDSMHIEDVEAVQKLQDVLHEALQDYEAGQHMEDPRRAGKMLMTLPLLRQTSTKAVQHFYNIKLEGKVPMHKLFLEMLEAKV
Sequence of Glucocorticoid receptor (Homo sapiens) (P04150 whole entry, looked up, the tested form may be a part): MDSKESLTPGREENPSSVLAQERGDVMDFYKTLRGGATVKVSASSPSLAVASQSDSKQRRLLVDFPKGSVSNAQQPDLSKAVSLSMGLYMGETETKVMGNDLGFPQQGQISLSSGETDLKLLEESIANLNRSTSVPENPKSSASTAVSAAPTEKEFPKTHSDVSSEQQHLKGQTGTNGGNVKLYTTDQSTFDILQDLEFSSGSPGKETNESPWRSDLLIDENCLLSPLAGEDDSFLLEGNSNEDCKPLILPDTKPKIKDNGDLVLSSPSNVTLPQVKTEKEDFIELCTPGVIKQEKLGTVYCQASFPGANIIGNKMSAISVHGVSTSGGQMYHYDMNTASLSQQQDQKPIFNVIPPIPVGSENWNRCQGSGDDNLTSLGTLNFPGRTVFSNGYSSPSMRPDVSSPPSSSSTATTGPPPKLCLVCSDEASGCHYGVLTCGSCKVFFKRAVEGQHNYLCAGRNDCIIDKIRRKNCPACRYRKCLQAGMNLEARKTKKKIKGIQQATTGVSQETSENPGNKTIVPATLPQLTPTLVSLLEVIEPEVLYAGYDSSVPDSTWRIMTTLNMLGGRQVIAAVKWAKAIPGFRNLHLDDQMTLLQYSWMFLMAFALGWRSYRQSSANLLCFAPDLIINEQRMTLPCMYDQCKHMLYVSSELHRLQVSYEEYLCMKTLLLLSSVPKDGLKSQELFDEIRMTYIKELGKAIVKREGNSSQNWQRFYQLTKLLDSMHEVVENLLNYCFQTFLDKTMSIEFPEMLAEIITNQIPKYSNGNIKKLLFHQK
Sequence of Nuclear respiratory factor 1 (Homo sapiens) (Q16656 whole entry, looked up): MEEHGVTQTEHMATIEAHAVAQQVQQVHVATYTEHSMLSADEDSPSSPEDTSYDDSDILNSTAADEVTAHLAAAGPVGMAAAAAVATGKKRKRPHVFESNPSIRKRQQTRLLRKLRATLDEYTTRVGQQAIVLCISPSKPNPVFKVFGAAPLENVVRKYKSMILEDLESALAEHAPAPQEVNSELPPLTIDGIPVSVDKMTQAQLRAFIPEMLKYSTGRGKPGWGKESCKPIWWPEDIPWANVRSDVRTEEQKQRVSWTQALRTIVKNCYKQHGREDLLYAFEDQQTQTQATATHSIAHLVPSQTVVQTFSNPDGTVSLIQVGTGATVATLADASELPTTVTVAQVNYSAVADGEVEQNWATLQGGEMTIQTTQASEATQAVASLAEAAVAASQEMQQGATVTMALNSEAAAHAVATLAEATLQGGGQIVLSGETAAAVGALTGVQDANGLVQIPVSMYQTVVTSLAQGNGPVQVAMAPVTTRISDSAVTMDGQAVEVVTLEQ
Sequence of Bile acid receptor (Homo sapiens) (Q96RI1 whole entry, looked up, the tested form may be a part): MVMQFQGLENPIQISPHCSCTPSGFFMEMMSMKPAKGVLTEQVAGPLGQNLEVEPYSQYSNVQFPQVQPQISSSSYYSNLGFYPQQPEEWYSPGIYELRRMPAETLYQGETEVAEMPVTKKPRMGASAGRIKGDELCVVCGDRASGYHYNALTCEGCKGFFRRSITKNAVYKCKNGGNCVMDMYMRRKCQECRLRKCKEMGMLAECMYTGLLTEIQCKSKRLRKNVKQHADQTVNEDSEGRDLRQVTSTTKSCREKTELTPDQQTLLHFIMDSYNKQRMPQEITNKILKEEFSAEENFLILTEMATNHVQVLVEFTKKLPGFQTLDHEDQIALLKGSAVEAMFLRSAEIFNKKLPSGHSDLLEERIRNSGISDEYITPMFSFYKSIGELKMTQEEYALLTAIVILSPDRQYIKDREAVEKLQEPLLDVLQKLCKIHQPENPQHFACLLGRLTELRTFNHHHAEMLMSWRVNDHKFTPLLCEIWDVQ

Take `C[C@H]1C[C@@H](O)CC(C)(C)C1`: the outcome in [1], in [2], in experiment [3], in [4], in experiment [5] and in experiment [6] was inactive. Besides, the outcome in experiment [7], in experiment [8], in experiment [9], in [10], in experiment [11] and in experiment [12] was inactive. For the same molecule, the result in experiment [13], in experiment [14], in experiment [15], in experiment [16] and in experiment [17] was inactive.
The term AC50 denotes the concentration giving half of the maximal activity seen. For `CCC(C)c1cc([N+](=O)[O-])cc([N+](=O)[O-])c1OC(=O)OC(C)C` (stereo unspecified), the molecule was called inactive in experiment [1], in [4], in experiment [18], in experiment [6], in experiment [8] and in [11]. Besides, the outcome in experiment [13] and in experiment [19] was inactive. For the same molecule, the AC50 was 100 µM (active) in experiment [2]; 0.705 µM (active) in [3]; 24.3 µM (active) in experiment [5]; 27.1 µM (active) in experiment [14]; 156 µM (active) in experiment [15]; 143 µM (active) in experiment [16]. For the same molecule, in experiment [17], the AC50 was 24.5 µM (active).
Take `COC(C)(C)CC(C)=O`: the molecule was classed as inactive in [1], in [2], in [3], in experiment [4], in experiment [5] and in experiment [6]. For the same molecule, the molecule was classed as inactive in experiment [7], in experiment [9], in [10], in experiment [11], in experiment [13] and in experiment [20]. Moreover, the molecule was classed as inactive in experiment [19], in experiment [14], in experiment [15], in experiment [16] and in experiment [17].
For `C=Cc1ccncc1`, the outcome in [1], in experiment [2], in experiment [4], in experiment [18], in experiment [6] and in experiment [8] was inactive. Further, the result in experiment [9], in experiment [10], in [11], in experiment [12] and in experiment [20] was inactive. In addition, the AC50 in [3] is 20.2 µM (active); in experiment [13], 84.1 µM (active); in [14] it was 100 µM (active); in experiment [15] it was 30.8 µM (active); in [16], 37.5 µM (active); in experiment [17] it was 21.8 µM (active).
